The values that follow come from PubChem BioAssay (EPA / NIEHS).

The source holds several records for some structures; these can differ, active in one and inactive in another. Active and inactive are the calls of the source. Rule for the calls: active = hit-call score of the fitted dose curve at least 0.9, where 1 is the maximum; inactive = score below 0.9.

The nature of this experiment: ATG_M_32_CIS: Attagene CIS-FACTORIAL HepG2 Assay for M32 Transcription Factor (Internal Marker) (AID 2282949).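 Note: background control marker of the multiplexed CIS panel rather than a real target.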 The note with it: HepG2 Attagene cis-factorial M32 reporter, mRNA; actives raise or lower the signal. How it is done:
ATG_CIS is a cell-based, multiplexed-readout assay that uses HepG2, a human liver cell line, with measurements taken at 24 hours after chemical dosing in a 24-well plate.ATG_M_32_CIS is one of 52 assay component(s) measured or calculated from the ATG_CIS assay. It is designed to make measurements of mRNA induction, a form of inducible reporter, as detected with fluorescence intensity signals by Reverse transcription polymerase chain reaction (RT-PCR) and Capillary electrophoresis technology.Data from the assay component ATG_M_32_CIS was analyzed into 1 assay endpoint. This assay endpoint, ATG_M_32_CIS, was analyzed with bidirectional fitting relative to DMSO as the negative control and baseline of activity. Using a type of inducible reporter, measures of mRNA for gain or loss-of-signal activity can be used to understand the background control at the transcription factor-level as they relate to the gene . Furthermore, this assay endpoint can be referred to as a secondary readout, because this assay has produced multiple assay endpoints where this one serves a background control function. To generalize the intended target to other relatable targets, this assay endpoint is annotated to the background measurement intended target family, where the subfamily is internal marker.
Human liver HepG2 cells are transiently transfected with multiple reporter transcription units (MRTUs) in 6-well plates using FuGene 6 reagent (Roche; 3 ml FuGene/1 mg DNA). The MRTU constructs are regulated by a cis-regulating element (promoter). […] A major difference between the CIS and TRANS system is that in CIS activities of endogenous TFs are measured, whereas the TRANS assay evaluates changes in activities of exogenous, chimeric NR-Gal4 proteins. […] At the end of 24 hour incubation, total RNA was isolated using TriZol reagent (Invitrogen). The isolated RNA is then reverse-transcribed using oligo(dT) primer and Mo-MLV reverse transcriptase (Invitrogen) with DNAse I (Ambion) treatment for 30 min. The one-tenth of the produced cDNA was amplified by PCR using Taq DNA polymerase (Invitrogen) and two reporter sequence-specific primers. The PCR products were fluorescently labeled by primer extension with 6-arboxyfluorescein (6-FAM) 5'-labeled reporter sequence-specific primer (2 min at 95 C, 20 s at 68 C and 10 min at 72 C) and these products were digested with 5U of HpaI (New England Biolabs) for 2h at 37 C. The fragments were purified using Qiaquick PCR columns (Qiagen), analyzed on an ABI 3130xL genetic analyzer (Applied Biosystems) with peak positions identified by using a set of X-rhodamine (ROX)-labeled MapMarker1000 molecular weight standards (BioVentures). The raw capillary electrophoresis data was processed using Attagraph software (Attagene).
For the compound `Cc1c(F)c(F)c(COC(=O)C2C(/C=C(\Cl)C(F)(F)F)C2(C)C)c(F)c1F` (stereo not given), the call was inactive.

With `CC1=C(C(=O)Nc2ccccc2)SCCO1`, the result was inactive.

For the compound `Oc1ccccc1-c1ccccc1`, the call was inactive.

As for `O=C(O)COc1nc(Cl)c(Cl)cc1Cl`, the result was inactive.

Take `COP(N)(=O)SC` (stereo not given): the compound was called inactive.

Take `N#Cc1nn(-c2c(Cl)cc(C(F)(F)F)cc2Cl)c(N)c1S(=O)C(F)(F)F` (stereo not given): the compound was called inactive.

For the compound `CC(C)Oc1cc(-n2nc(C(C)(C)C)oc2=O)c(Cl)cc1Cl`, the result was inactive.

On to `CC(Oc1ccc(Cl)cc1Cl)C(=O)O` (stereo not given), for which the compound was classed as inactive.

With `COc1nc(C)nc(NC(=O)NS(=O)(=O)c2ccccc2Cl)n1`, the outcome was inactive.

For the compound `CCOC(=O)C(Cl)Cc1cc(-n2nc(C)n(C(F)F)c2=O)c(F)cc1Cl` (stereo not given), the outcome was inactive.

Regarding `CC(C)C1(C)N=C(c2nc3ccccc3cc2C(=O)O)NC1=O` (stereo not given), the outcome was inactive.

Take `COc1ccc(C(c2ccc(OC)cc2)C(Cl)(Cl)Cl)cc1`: the outcome was inactive.

Take `CN(C)C(=S)SSC(=S)N(C)C`: the result was inactive.

Take `COc1nc(NC(C)C)nc(NC(C)C)n1`: the outcome was inactive.

Turning to `O=C(O)c1nc(Cl)ccc1Cl`, the compound was called inactive.

With `COc1cnc(OC)n2nc(NS(=O)(=O)c3c(OCC(F)F)cccc3C(F)(F)F)nc12`, the outcome was inactive.

Take `OC(c1ccc(Cl)cc1)(c1cncnc1)c1ccccc1Cl` (stereo not given): the call was inactive.

For `N#CC(CCc1ccc(Cl)cc1)(Cn1cncn1)c1ccccc1` (stereo not given), the compound was called inactive.

On to `CCCCNC(=O)n1c(NC(=O)OC)nc2ccccc21`, for which the outcome was inactive.

Consider `CS/C(C)=N/OC(=O)N(C)SN(C)C(=O)O/N=C(\C)SC`, for which the call was inactive.

For `CNC(=S)S`, the call was inactive.

Consider `COP(=S)(OC)Oc1nc(Cl)c(Cl)cc1Cl`, for which the result was inactive.

Take `CCCN(CCC)c1c([N+](=O)[O-])cc(S(N)(=O)=O)cc1[N+](=O)[O-]`: the result was inactive.

Take `CCOC(=O)CC(SP(=S)(OC)OC)C(=O)OCC` (stereo not given): the outcome was inactive.

Regarding `C=CCC1=C(C)[C@@H](OC(=O)[C@@H]2[C@@H](C=C(C)C)C2(C)C)CC1=O`, the outcome was inactive.

Consider `CCCC1COC(Cn2cncn2)(c2ccc(Cl)cc2Cl)O1` (stereo not given), for which the outcome was inactive.

Consider `Fc1ccc(Oc2ccnc3cc(Cl)cc(Cl)c23)cc1`, for which the call was inactive.

For `CCCCNC(=O)OCC#CI`, the result was inactive.

On to `CC(C)(C)c1ccc(CSc2cnn(C(C)(C)C)c(=O)c2Cl)cc1`, for which the result was inactive.

In the case of `CCNc1nc(Cl)nc(NCC)n1`, the result was inactive.

As to `O=C(Nc1ccccc1)Nc1ccnc(Cl)c1`, the result was inactive.

Regarding `CNC(=O)ON=CC(C)(C)SC`, the compound was classed as inactive.

In the case of `CCOc1cc(Oc2ccc(C(F)(F)F)cc2Cl)ccc1[N+](=O)[O-]`, the compound was called inactive.

Regarding `COC(=O)C(C)Oc1ccc(Oc2ccc(Cl)cc2Cl)cc1` (stereo not given), the call was inactive.

In the case of `CC1COC(Cn2cncn2)(c2ccc(Oc3ccc(Cl)cc3)cc2Cl)O1` (stereo not given), the call was inactive.

Consider `CCON=C(CC)C1=C(O)CC(c2c(C)cc(C)cc2C)CC1=O` (stereo not given), for which the call was inactive.

As to `Cc1cc(Cl)ccc1OCC(=O)O`, the outcome was inactive.

Take `COC(=O)N(OC)c1ccccc1COc1ccn(-c2ccc(Cl)cc2)n1`: the call was inactive.

Turning to `C=CCC1=C(C)C(OC(=O)C2C(C=C(C)C)C2(C)C)CC1=O` (stereo not given), the AC50 (in general, the concentration at which the activity in the assay is half-maximal) is 107 µM (active) and the compound was called inactive.
